Fam108B counter: counter-screen for RBBP9 inhibitors: inhibitors of mouse Fam108B; hit rate 0.33% among 300,000; recombinant Fam108B, FP-Rh probe fluorescence polarization; inhibition, % at 9.51 µM; AID 1947;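 active = inhibition above the screen mean inhibition plus 3 SD, computed separately per campaign, cut at about 18% in these data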;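 also: inhibitors lower polarization as less probe binds the enzyme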
PME-1 primary: PME-1 (human) inhibition. Q9Y570. recombinant PME-1, FP-Rh probe fluorescence polarization. inhibition, % at 5.9 µM. hit rate 0.53% among 320,000. AID 2130;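 active = inhibition above the campaign mean of all compounds plus 3 SD, cut at about 26% in these data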;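 also: competitive labeling of PME-1 active site by serine hydrolase directed probe; inhibitors block probe labeling so polarization falls and inhibition rises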
Target sequence (Q9Y570 whole entry, looked up): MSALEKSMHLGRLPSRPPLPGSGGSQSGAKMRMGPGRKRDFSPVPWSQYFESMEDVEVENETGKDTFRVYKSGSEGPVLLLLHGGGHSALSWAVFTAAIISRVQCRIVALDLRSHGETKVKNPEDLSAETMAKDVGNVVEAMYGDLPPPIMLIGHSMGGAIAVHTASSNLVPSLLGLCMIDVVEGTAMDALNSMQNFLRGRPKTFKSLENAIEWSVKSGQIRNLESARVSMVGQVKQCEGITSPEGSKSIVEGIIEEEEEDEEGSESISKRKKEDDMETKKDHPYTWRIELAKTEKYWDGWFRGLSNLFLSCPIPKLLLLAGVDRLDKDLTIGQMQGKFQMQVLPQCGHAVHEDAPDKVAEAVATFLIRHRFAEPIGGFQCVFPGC
LYPLA1 counter: blocks human lysophospholipase 1, a PME1 counter-screen. O75608. recombinant LYPLA1, FP-Rh probe fluorescence polarization. inhibition, % at 5.9 µM. hit rate 0.16% among 320,000. AID 2174;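 active = inhibition above the mean of all tested compounds plus 3 SD, set per campaign, cut at about 14% in these data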;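 also: inhibitors block serine hydrolase probe labeling of LYPLA1 so polarization falls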
PREPL inhibitor: inhibits the human prolyl oligopeptidase-like enzyme; Q4J6C6; recombinant PREPL, fluorescence polarization activity-based probe; inhibition, % at 5.96 µM; hit rate 0.68% among 320,000
LYPLA2 inh: blocks human lysophospholipase 2, a PME1 counter-screen; O95372; recombinant LYPLA2, FP-Rh probe fluorescence polarization; inhibition, % at 5.9 µM; hit rate 0.38% among 320,000; AID 2177;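 active = inhibition above the screen-wide mean plus 3 SD, limit set per campaign, cut at about 26% in these data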
Target sequence (O95372 whole entry, looked up): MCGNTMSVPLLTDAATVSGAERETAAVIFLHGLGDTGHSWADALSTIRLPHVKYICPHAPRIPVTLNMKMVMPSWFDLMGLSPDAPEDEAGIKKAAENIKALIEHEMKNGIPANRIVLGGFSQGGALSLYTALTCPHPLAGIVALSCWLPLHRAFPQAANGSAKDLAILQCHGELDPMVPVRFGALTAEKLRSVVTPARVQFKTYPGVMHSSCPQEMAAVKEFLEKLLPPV
Fam108b confirm: confirmation of mouse Fam108b serine hydrolase inhibitors; shares compounds with Fam108B counter; recombinant Fam108b, FP-Rh probe fluorescence polarization; hit rate 44% among 930; inhibition, % at 9.51 µM;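 active = inhibition above a limit from the primary screen, the mean over all compounds plus 3 SD, cut at about 19% in these data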;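 also: inhibitors free the probe so polarization falls as inhibition rises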
Fam108b ABPP HTS: mouse ABHD17B inhibition; shares compounds with Fam108B counter; recombinant Fam108b, gel-based ABPP, fluorophosphonate probe; inhibition, % at 20 µM; hit rate 44% among 260; in the data active = inhibition above about 40%
LYPLA1 conf: counter-screen for PME1 inhibitors: confirmation of human LYPLA1 inhibitors. inhibition, % at 5.9 µM. shares compounds with LYPLA1 counter. recombinant LYPLA1, FP-Rh probe fluorescence polarization. hit rate 69% among 480;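 active = mean inhibition across replicates above the hit cutoff set in the primary screen, cut at about 15% in these data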;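 also: loss of FP-Rh probe labeling of LYPLA1 seen as lower polarization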
LYPLA2 conf: counter-screen for PME1 inhibitors: confirmation of human LYPLA2 inhibitors; inhibition, % at 5.9 µM; AID 2232; shares compounds with LYPLA2 inh; recombinant LYPLA2, FP-Rh probe fluorescence polarization; hit rate 72% among 1,100;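 active = mean inhibition across replicates above the hit cutoff set in the primary screen, cut at about 26% in these data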;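 also: blocked labeling of the enzyme by serine hydrolase FP-Rh probe lowers polarization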
PREPL inh cf: human PREPL inhibition, confirmation; inhibition, % at 5.96 µM; recombinant PREPL, fluorescence polarization activity probe; shares compounds with PREPL inhibitor; hit rate 67% among 2,000
Large screens that a line does not name were inactive (follow-up assays come after a bar, where shown). Hits are enriched below; roughly 1.3% of the tested compounds scored in any of these assays. Rule as the data show it, unless noted: active = inhibition above about 43%; inactive = the rest.

NC(=O)COC(=O)CN1C(=O)C2CCCCC2C1=O (configuration not stated)	none
Cc1ccc(C(=O)N2CCC(C(=O)NC3CCCC3)CC2)cc1	none
O=C1C(Cl)=C(N2CCN(c3ccccc3[N+](=O)[O-])CC2)C(=O)c2ccccc21	Fam108B counter 30, PREPL inhibitor 58 | Fam108b confirm 32 | Fam108b ABPP HTS inactive | PREPL inh cf 44
COc1cccc(C2Nc3c(F)cc(Br)cc3C3C=CCC32)c1OC (configuration not stated)	none
C=C(C)Cn1c(CN(C)Cc2ccccc2)nc2c1c(=O)n(C)c(=O)n2C	none
Cc1ccnc(SCC(=O)O)n1	none
N#CCN(CC#N)C(=O)C1c2ccccc2Oc2ccccc21	Fam108B counter 91, PME-1 primary 77, LYPLA1 counter 87, PREPL inhibitor 75, LYPLA2 inh 105 | Fam108b confirm inactive | LYPLA1 conf inactive | LYPLA2 conf inactive | PREPL inh cf inactive
COc1ccc2nc(C)cc(N/N=C/c3cccc(OC)c3O)c2c1	Fam108B counter 19, PREPL inhibitor 64 | Fam108b confirm inactive | PREPL inh cf 59
O=C(NCc1ccccc1)c1ccc2nc(-c3ccco3)c(-c3ccco3)nc2c1	Fam108B counter 19, PREPL inhibitor 61 | Fam108b confirm inactive | PREPL inh cf 43
Brc1cc2c(cc1/C=N/Nc1nc3ccccc3s1)OCO2	none
COc1ccc(/C=N/Nc2cc(C)nc3ccc(Br)cc23)cc1	Fam108B counter 20, PME-1 primary 35, PREPL inhibitor 56 | Fam108b confirm inactive | PREPL inh cf 52
C=CCn1c(NS(=O)(=O)c2ccccc2)c(S(=O)(=O)c2ccc(C)cc2)c2nc3ccccc3nc21	Fam108B counter 74, PME-1 primary 33, LYPLA1 counter 80, PREPL inhibitor 47, LYPLA2 inh 82 | Fam108b confirm inactive | LYPLA1 conf 66 | LYPLA2 conf 90 | PREPL inh cf inactive
COc1cccc(OCCn2cc(/C=N/NC(=O)c3ccncc3)c3ccccc32)c1	Fam108B counter 25, PREPL inhibitor 50 | Fam108b confirm inactive | PREPL inh cf inactive
O=C(c1ccccc1NS(=O)(=O)c1ccc(F)cc1)N1CCOCC1	none
c1ccc(C2=Nc3cccnc3C(c3ccccc3)=NN2)cc1	none
c1ccc2c(c1)nc(Nc1ccc3c(c1)OCO3)c1nnnn12	Fam108B counter 23, PREPL inhibitor 47 | Fam108b confirm inactive | PREPL inh cf 45
CC1=Nc2nc(N3CCCCC3)c(C#N)c3c4c(nc(c23)N1)N(c1ccc(C(C)C)cc1)C(=O)C4	Fam108B counter 27, PREPL inhibitor 99 | Fam108b confirm inactive | PREPL inh cf 72
CC(c1ccco1)N(C(=O)c1cccc(S(=O)(=O)N(C)C)c1)c1ccccn1 (configuration not stated)	none
O=c1c(O)c(-c2cc(O)c(O)c(O)c2)oc2cc(O)cc(O)c12	Fam108B counter 31, PREPL inhibitor 90 | Fam108b confirm inactive | PREPL inh cf 55
O=[N+]([O-])c1cc(Cl)cc(/C=N/NC(=S)Nc2ccc(S(=O)(=O)N3CCOCC3)cc2)c1O	Fam108B counter 39, PREPL inhibitor 46 | Fam108b confirm 31 | PREPL inh cf inactive
Cc1cc(O)ccc1N=Cc1c(C(F)(F)F)[nH][nH]c1=O	Fam108B counter 31, PME-1 primary 89, LYPLA1 counter 71, PREPL inhibitor 70, LYPLA2 inh 86 | Fam108b confirm inactive | LYPLA1 conf inactive | LYPLA2 conf inactive | PREPL inh cf inactive
COc1ccc(C2=NN(S(C)(=O)=O)C(c3ccc4nccnc4c3)C2)cc1 (configuration not stated)	none
CSc1ccc(C2NC(=O)c3ccccc3N2)cc1 (configuration not stated)	none
Cc1ccc(NC(=O)COc2cccc(Oc3ccccc3)c2)cc1S(=O)(=O)N1CCOCC1	none (no result: Fam108B counter)
O=c1c(O)cccc2cc(O)c(O)c(O)c12	Fam108B counter 49, PREPL inhibitor 63 | Fam108b confirm 31 | Fam108b ABPP HTS inactive | PREPL inh cf inactive
O=C(OCCCOC(=O)c1ccc([N+](=O)[O-])o1)c1ccc([N+](=O)[O-])o1	none
COc1cc(/C=N/Nc2nc3c(c(=O)n(C)c(=O)n3C)n2Cc2ccccc2)ccc1OC(=O)c1ccco1	Fam108B counter 19, PME-1 primary 39, PREPL inhibitor 80 | Fam108b confirm inactive | PREPL inh cf 89
Nc1nc(CSC(=S)N2CCN(c3ccccc3)CC2)nc(Nc2ccccc2)n1	none
Cc1ccc(OCCn2cc(/C=N/NC(=O)c3ccncc3)c3ccccc32)cc1	Fam108B counter 34, PME-1 primary 69, PREPL inhibitor 52, LYPLA2 inh 38 | Fam108b confirm inactive | PREPL inh cf 65
O=C(O)C1CCCN1c1nc(-c2ccc(Cl)c(Cl)c2)cc(C(F)(F)F)n1 (configuration not stated)	none (no result: Fam108B counter)
O=C(Nc1ccc(Cl)cc1)Nc1ccc2c(c1)N1CCN=C1S2	Fam108B counter 22, PREPL inhibitor 58 | Fam108b confirm inactive | PREPL inh cf inactive
Brc1csc(/C=N/Nc2nc3ccccc3s2)c1	Fam108B counter 32, PME-1 primary 31, PREPL inhibitor 54 | Fam108b confirm 37 | PREPL inh cf inactive
Cc1ccccc1CS(=O)(=O)Cc1ccc(C(=O)NC2CCCCC2)o1	none
Cc1cc(C)c(NC(=O)CCN2C(=O)c3ccccc3S2(=O)=O)c(C)c1	none
O=S(=O)(Nc1cc2nc3ccccc3nc2n1Cc1ccccc1)c1ccc(Cl)cc1	Fam108B counter 43, PME-1 primary 53, LYPLA1 counter 54, PREPL inhibitor 50, LYPLA2 inh 57 | Fam108b confirm 64 | Fam108b ABPP HTS inactive | LYPLA1 conf 45 | LYPLA2 conf 93 | PREPL inh cf inactive
O=C(NCCc1ccccc1)c1ccc2c(=O)[nH]c3c(C(=O)NCC4CCCO4)sc(=S)n3c2c1 (configuration not stated)	Fam108B counter 34, PREPL inhibitor 93 | Fam108b confirm 35 | Fam108b ABPP HTS inactive | PREPL inh cf 90
N#CCC(=O)Nc1ccc(C(=O)NCc2ccccn2)cc1	none
COc1ccc2noc3c2c1C(=O)c1ccccc1-3	Fam108B counter 20, PME-1 primary 26, LYPLA1 counter 25, PREPL inhibitor 50, LYPLA2 inh 29 | Fam108b confirm 23 | LYPLA1 conf 21 | LYPLA2 conf inactive | PREPL inh cf inactive

Assay outcomes deposited in PubChem by The Scripps Research Institute Molecular Screening Center.
